Among all 5,500 compounds or so, about 2,000 (36%) were called active. Not shown: some 18% with an inconclusive outcome. Rule as the data show it: active = normalized growth mostly below about 0.91 (no sharp cut-off); inconclusive = no clear call, values can overlap the other calls; inactive = mostly above about 0.92. The list shows a part of the results.
Assay: chemical genetic growth profiling, strain panel (AID 1159580);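 also: tested at 20 µM; growth read once vehicle control cultures reached saturation at 30 °C; 1 = growth at the plate median or of vehicle wells; lower values mean less growth of the strain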
Conditions: S. cerevisiae deletion strains, growth OD

Measured: normalized growth

NC(=S)N/N=C1/CCCc2ccccc21
active: locus YDR052C, strain DBF4, stronger effect = lower value 0.884 | locus YDR226W, strain ADK1, stronger effect = lower value 0.866 | locus YFR028C, strain CDC14, stronger effect = lower value 0.834 | locus YHR030C, strain SLT2, stronger effect = lower value 0.805 | locus YJR016C, strain ILV3, stronger effect = lower value 0.896 | locus YKL048C, strain ELM1, stronger effect = lower value 0.781 | locus YKL203C, strain TOR2, stronger effect = lower value 0.589 | locus YLR403W, strain SFP1, stronger effect = lower value 0.659 | locus YNL207W, strain RIO2, stronger effect = lower value 0.858 | locus YOR119C, strain RIO1, stronger effect = lower value 0.573
inactive: locus YAR019C, strain CDC15, stronger effect = lower value 0.923 | locus YBL105C, strain PKC1, stronger effect = lower value 0.944 | locus YBR135W, strain CKS1, stronger effect = lower value 0.939 | locus YBR136W, strain MEC1, stronger effect = lower value 0.909 | locus YBR160W, strain CDC28, stronger effect = lower value 0.905 | locus YDL017W, strain CDC7, stronger effect = lower value 0.921 | locus YDL028C, strain MPS1, stronger effect = lower value 0.924 | locus YDL101C, strain DUN1, stronger effect = lower value 0.921 | locus YDL108W, strain KIN28, stronger effect = lower value 0.906 | locus YDL214C, strain PRR2, stronger effect = lower value 0.805 | locus YDR054C, strain cdc34, stronger effect = lower value 0.885 | locus YDR477W, strain SNF1, stronger effect = lower value 0.748 | locus YER123W, strain YCK3, stronger effect = lower value 0.891 | locus YER133W, strain GLC7, stronger effect = lower value 0.802 | locus YFL009W, strain cdc4, stronger effect = lower value 0.92 | locus YFL029C, strain CAK1, stronger effect = lower value 0.921 | locus YFR003C, strain YPI1, stronger effect = lower value 0.913 | locus YFR019W, strain FAB1, stronger effect = lower value 0.925 | locus YGR040W, strain KSS1, stronger effect = lower value 0.805 | locus YGR052W, strain FMP48, stronger effect = lower value 0.746 | locus YGR092W, strain DBF2, stronger effect = lower value 0.814 | locus YHR079C, strain IRE1, stronger effect = lower value 0.954 | locus YHR082C, strain KSP1, stronger effect = lower value 0.935 | locus YHR205W, strain SCH9, stronger effect = lower value 0.993 | locus YIL147C, strain SLN1, stronger effect = lower value 0.91 | locus YJL095W, strain BCK1, stronger effect = lower value 0.934 | locus YJL128C, strain PBS2, stronger effect = lower value 0.966 | locus YJL157C, strain FAR1, stronger effect = lower value 0.749 | locus YJR066W, strain TOR1 (second series), stronger effect = lower value 0.824 | locus YJR066W, strain TOR1, stronger effect = lower value 0.765 | locus YKL067W, strain YNK1, stronger effect = lower value 0.796 | locus YKL101W, strain HSL1, stronger effect = lower value 0.822 | locus YKL193C, strain SDS22, stronger effect = lower value 0.922 | locus YLR113W, strain HOG1, stronger effect = lower value 1 | locus YLR133W, strain CKI1, stronger effect = lower value 0.796 | locus YML070W, strain DAK1, stronger effect = lower value 0.914 | locus YMR001C, strain CDC5, stronger effect = lower value 0.939 | locus YMR205C, strain PFK2 (second series), stronger effect = lower value 0.759 | locus YNL006W, strain LST8, stronger effect = lower value 0.978 | locus YNL020C, strain ARK1, stronger effect = lower value 0.802 | locus YNL161W, strain CBK1, stronger effect = lower value 0.955 | locus YNL183C, strain NPR1, stronger effect = lower value 0.735 | locus YNL222W, strain SSU72, stronger effect = lower value 0.956 | locus YNL307C, strain MCK1 (second series), stronger effect = lower value 0.695 | locus YOL078W, strain AVO1, stronger effect = lower value 0.925 | locus YOL136C, strain PFK27, stronger effect = lower value 0.922 | locus YOR061W, strain CKA2, stronger effect = lower value 0.902 | locus YOR231W, strain MKK1, stronger effect = lower value 0.912 | locus YOR329C, strain SCD5, stronger effect = lower value 0.965 | locus YPL031C, strain PHO85, stronger effect = lower value 0.788 | locus YPL153C, strain RAD53, stronger effect = lower value 0.837 | locus YPL204W, strain HRR25, stronger effect = lower value 0.872 | locus YPL209C, strain IPL1, stronger effect = lower value 0.934 | locus YPL256C, strain CLN2, stronger effect = lower value 0.999 | locus YPR025C, strain CCL1, stronger effect = lower value 0.937 | locus YPR106W, strain ISR1, stronger effect = lower value 0.913 | locus YPR111W, strain DBF20, stronger effect = lower value 0.874 | strain NNK1, stronger effect = lower value 0.908 | strain TSCII, stronger effect = lower value 0.93
